An excerpt weighted towards active compounds, which were near 21% of everything screened.
MRP reversal: MRP-mediated drug resistance reversal; 85,000 compounds, 0.04% hits; H69AR cells + 2 uM doxorubicin, CellTiter-Glo, 72 h; AID 602; differential viability (reversal), % at 10 µM;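 active = viability drop by adding the cancer drug above about 55%, with treated viability meeting a 40% cutoff, limit read from the data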;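 note: viability without doxorubicin minus viability with 2 µM doxorubicin for each compound; larger differential means the compound sensitizes cells more to doxorubicin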
CYP2C19 inhib: human CYP2C19 inhibition; P33261; 96,000 compounds, 21% hits; inhibition, % at 5 µM; CYP2C19 Supersomes, luciferin-H EGE luminescence, 30 min;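 active = CYP2C19 inhibition above a set limit at 5 µM in the primary screen, cut at about 50% in these data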;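 note: plate controls were negative control wells for no effect and 2.5 mM tranylcypromine positive control for full effect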
MRP-1 activ: MRP-1 activation. AID 799. viability increase, % at 10 µM. 140,000 compounds, 0.61% hits. H69AR cells + doxorubicin, viability rescue, CellTiter-Glo;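 active = viability gain under doxorubicin at or above a set limit, the compound median plus 3 SD, cut at about 4.7% in these data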;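 note: MRP-1 overexpressing cells given doxorubicin 25 µM after compound pretreatment; 18-22 h compound pretreatment then 72 h with doxorubicin before readout; 0% = doxorubicin-only wells and 100% = vehicle-treated cells without doxorubicin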
CYP2C19 activ: increases human CYP2C19 enzyme activity; activation factor at 5 µM; recombinant CYP2C19, luciferin-H EGE luminescence; hits give high values; 0 = fully inhibited enzyme, 1 = untreated enzyme; AID 1025; 96,000 tested, under 10 active;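 active = activation factor of at least 2 at 5 µM in the primary screen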;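 note: 0 = wells with 2.5 mM tranylcypromine and 1 = vehicle-only wells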
CYP2C9 inh: inhibitors of human CYP2C9; AID 777; P11712; inhibition, % at 5 µM; 96,000 compounds, 20% hits; CYP2C9 Supersomes, luciferin-H conversion, luminescence;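 active = blocking of liver enzyme CYP2C9 beyond about 50% at 5 µM, limit read from the data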
Target sequence (P11712 whole entry, looked up): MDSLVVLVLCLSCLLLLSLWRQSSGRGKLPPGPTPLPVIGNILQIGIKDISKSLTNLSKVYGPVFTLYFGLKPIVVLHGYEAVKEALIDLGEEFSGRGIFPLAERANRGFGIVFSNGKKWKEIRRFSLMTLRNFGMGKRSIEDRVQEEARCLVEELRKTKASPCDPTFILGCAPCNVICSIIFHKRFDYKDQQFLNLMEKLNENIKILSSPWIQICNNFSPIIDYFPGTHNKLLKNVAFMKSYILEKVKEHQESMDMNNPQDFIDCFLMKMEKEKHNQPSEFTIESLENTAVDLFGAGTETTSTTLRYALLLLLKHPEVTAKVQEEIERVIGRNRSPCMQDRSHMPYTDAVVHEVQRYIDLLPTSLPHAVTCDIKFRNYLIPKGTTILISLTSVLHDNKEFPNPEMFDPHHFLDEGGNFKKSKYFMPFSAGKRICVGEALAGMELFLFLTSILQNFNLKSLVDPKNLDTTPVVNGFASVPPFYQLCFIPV
CYP2C9 activ: activators of human CYP2C9 | recombinant CYP2C9, luciferin-H conversion, luminescence; hits give high values; factor 1 = untreated enzyme, 0 = blocked | P11712 | 96,000 compounds, 1.4% hits | activation factor at 5 µM;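 active = activation factor of 2 or more for CYP2C9 at a 5 µM dose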;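 note: 0 = sulfaphenazole-blocked wells and 1 = vehicle-only wells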
* hit, by the source's call; nt = no result given.

SMILES	MRP reversal	CYP2C19 inhib	MRP-1 activ	CYP2C19 activ	CYP2C9 inh	CYP2C9 activ
CC1=CCC[C@@H]2[C@@](C)(CC/C(C)=C/C(=O)O)[C@H](C)CC[C@@]12C	nt	nt	-2	nt	nt	nt
CC1=NN(C(=O)COc2ccc(C)c(C)c2)C(O)(c2ccccc2)C1 (stereo unspecified)	nt	nt	-2	nt	nt	nt
CCc1cccc(NC(=O)CS(=O)Cc2nc(-c3ccc(C)cc3)oc2C)c1 (stereo unspecified)	3	77*	-3	0.2	88*	0.1
Cc1cc(C)cc(COn2ccnc2)c1	-2	69*	-1	0.3	46	0.5
CCCCCCCOc1ccc(-c2ccc(C#N)cn2)cc1	nt	nt	5.1*	nt	nt	nt
CN(C)S(=O)(=O)c1ccc(NC(=O)CN2CCN(C(c3ccccc3)c3ccccc3)CC2)cc1	nt	-4	-2	1	3	1
COc1cccc(C2CC(c3ccccc3Cl)Nc3ncnn32)c1 (stereo unspecified)	-21	nt	nt	nt	nt	nt
O=[N+]([O-])c1ccccc1/C=C/C=N/n1c(-c2ccc(Cl)cc2)n[nH]c1=S	nt	8	-2	0.9	58*	0.4
Cc1ccc(S(=O)(=O)NC(CC(=O)O)c2ccccc2)cc1 (stereo unspecified)	0	-9	-3	1.1	10	0.9
Cc1ccc(-c2nc(CS(=O)CC(=O)NCCC(C)C)c(C)o2)cc1 (stereo unspecified)	17	49	-3	0.5	68*	0.3
Cc1ccc(S(=O)(=O)N2c3ccccc3-c3c(ssc3=S)C2(C)C)cc1	nt	nt	-3	nt	nt	nt
CN(c1ccc(OCC(=O)N2CCCCC2)cc1)S(=O)(=O)c1cccs1	24	47	0	0.5	69*	0.3
Cc1nc2ccc(S(=O)(=O)NCC(=O)N3CCc4ccccc43)cc2s1	-7	18	-1	0.8	-66	1.7
Cc1ccc(N(C(=O)Cn2nnc(-c3cccs3)n2)C(C(=O)NC2CCCC2)c2ccncc2)cc1 (stereo unspecified)	nt	46	-1	0.5	54*	0.5
CC(C)(C)n1nnnc1CN1C2CCC1CC(NC(=O)Nc1ccccc1)C2 (stereo unspecified)	3	8	0	0.9	53*	0.5
CC(C)=CC(=O)Nc1ccc(Br)cc1	2	23	1	0.8	73*	0.3
O=C(N/N=C/c1ccc2ccccc2c1)c1ccc(COc2ccc3c(c2)CCC3)o1	nt	48	-1	0.5	48	0.5
O=C(Nc1ccc(Cl)cc1)N1CCSCC1	4	60*	-1	0.4	13	0.9
Cc1ccc(NC(=O)CCC(=O)NNC(=O)/C=C/C(=O)O)c(C)c1	nt	nt	0	nt	nt	nt
COc1ccc(NC(=O)c2cc3n(n2)C(C(F)(F)F)CC(c2ccc4c(c2)OCO4)N3)cc1OC (stereo unspecified)	-7	nt	-2	nt	nt	nt
Cn1c(Cc2cccs2)nnc1SCc1nc2ccccc2[nH]1	-5	59*	-3	0.4	3	1
CCOC(=O)c1ccc(NC(=O)C(=O)NCc2ccncc2)cc1	nt	42	-2	0.6	51*	0.5
CCCCCCSC1=C(C#N)C(c2ccc(O)cc2)CC(=O)N1 (stereo unspecified)	-5	63*	-1	0.4	74*	0.3
O=C(CSc1nccn1-c1ccccc1)Nc1ccc2c(c1)OCO2	1	87*	-1	0.1	74*	0.3
COc1ccccc1CN1C(=O)c2cccc3cccc(c23)C1=O	nt	nt	-2	nt	nt	nt
SMILES	MRP reversal	CYP2C19 inhib	MRP-1 activ	CYP2C19 activ	CYP2C9 inh	CYP2C9 activ
N#CC(c1ccccc1)N(CCCCl)C(=O)c1ccccc1 (stereo unspecified)	nt	nt	-1	nt	nt	nt
CC(C)(C)NC(=O)c1ccc(COc2ccccc2Br)o1	8	44	5	0.6	10	0.9
COc1ccc(C2CC(=O)c3cnc(Nc4cc(C)cc(C)c4)nc3C2)cc1 (stereo unspecified)	-4	18	-2	0.8	23	0.8
CC(C)(C)Nc1nc2nonc2nc1NC(C)(C)C	6	-6	-1	1.1	6	0.9
COc1ccccc1C(=O)Nc1cccc(NC(C)=O)c1	-37	16	1	0.8	-1	1
CC1CN(Cc2ccc(Cl)cc2Cl)CC(C)O1 (stereo unspecified)	14	54*	0	0.5	15	0.9
Cc1ccc(N(CC(O)Cn2nc(C)cc2C)S(=O)(=O)c2ccc3ccccc3c2)cc1 (stereo unspecified)	nt	nt	-1	nt	nt	nt
CCOc1ccc(-n2cc(C(=O)Nc3cccc(Cl)c3)c3cc(OC)c(OC)cc3c2=O)cc1	11	36	1	0.6	59*	0.4
CN(C)S(=O)(=O)N(CC(=O)Nc1ccc(F)c(F)c1)c1ccccc1	-7	28	1	0.7	56*	0.4
O=C(NC1CCCCCCC1)C1CCN(S(=O)(=O)N2CCC3(CC2)OCCO3)CC1	-29	60*	-2	0.4	52*	0.5
O=C(Cn1c(=O)sc2ccccc21)Nc1ccc(S(=O)(=O)N2CCCC2)cc1	12	80*	-1	0.2	98*	0
CCn1c(=S)[nH]c2cc(S(=O)(=O)N3CCCCC3)ccc21	nt	45	-6	0.6	51*	0.5
C=CCOc1c(CNc2nccs2)cccc1OCC	2	98*	-1	0	72*	0.3
COC(=O)c1ccc(NC(=S)NCCc2cccc(C)c2)cc1	nt	77*	-2	0.2	79*	0.2
COc1ccc(N(CC(=O)NCCSc2ccccn2)S(C)(=O)=O)cc1Cl	7	55*	-3	0.5	60*	0.4
CCn1c(SCc2nc(-c3ccc(OC)c(OC)c3)no2)nnc1-c1cccs1	6	23	-1	0.8	29	0.7
COc1ccc2nc(N3CCC(O)CC3)c(C#N)cc2c1	8	63*	-2	0.4	16	0.8
O=S(=O)(NCCSc1ccc(Cl)cc1)c1ccc(F)cc1	13	37	-3	0.6	57*	0.4
CCc1nnc(NC(=O)C(CC)c2ccccc2)s1 (stereo unspecified)	nt	nt	2	nt	nt	nt
O=C(c1csc2c1CCCCC2)N1CCN(c2ncccn2)CC1	nt	88*	0	0.1	89*	0.1
CCOC(=O)c1sc(C)c2c1NC(C)(c1ccccc1)NC2=O (stereo unspecified)	0	18	-3	0.8	68*	0.3
CCC(=O)OCc1c(C(F)(F)F)nn(C)c1Sc1ccc(Cl)cc1	nt	75*	-2	0.2	60*	0.4
CC1=C(C(=O)OCc2ccccc2)C(c2cccnc2)n2ncnc2N1 (stereo unspecified)	26	35	0	0.7	13	0.9

Screening data (PubChem)
